In the library only some 21% were active in any assay of this set; here they are far more common.
Pf growth 48h: P. falciparum growth inhibition at 48 hours (one generation); P. falciparum luciferase growth in erythrocytes, 48 h; Potency, µM (highest dose often 28.7 µM), for inactives: at the highest dose activity change, negative = inhibition, usual class: inhibitors; actives 5.9% (n = 310,000); AID 504832; further: potency means the concentration at half of the fitted maximal effect; on the % scale 0 is the no-effect control and ±100 the full control effect
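Here the parasites carry a stable luciferase gene and grow inside erythrocytes in Albumax-based RPMI medium with compound for one erythrocytic cycle. Activity is scored as loss of luminescent signal.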
Shiga inhibitor: Shiga toxin inhibition; actives 9.2% (n = 290,000); AID 2315; Vero cells, Shiga toxin protein synthesis inhibition reporter; inhibition, % at 38.7 µM; in the data active means inhibition mostly above about 28%, no sharp cut-off; inactive means mostly below about 43%; further: 0% is about no effect
Pf growth 96h: inhibits malaria parasite growth, 96 h; P. falciparum luciferase reporter growth, 96 h; Potency, µM (titrated, usually from 28.7 µM), inactives show at the top dose activity change, negative = inhibition, actives largely listed as inhibitors; actives 6.9% (n = 320,000); further: potency means the concentration at half of the fitted maximal effect; on the % scale 0 is the no-effect control and ±100 the full control effect
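Plates of compound plus infected erythrocytes (2% hematocrit, 0.05% parasitemia final) incubate 96 hours, 37 C, 5% CO2. Detection reagent added; reduced luminescence from the parasites' luciferase reporter flags inhibition.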
Cycloheximide cs: counter-screen hit for Shiga toxin inhibitors, cycloheximide; cell reporter, cycloheximide protein synthesis inhibition counterscreen; AID 2314; actives 12% (n = 300,000); max response, %; in the data active means max response mostly above about 13%, no sharp cut-off; inactive means mostly below about 14%; further: read at 38.3 µM for the half of the compounds with a filed dose; 0% is about no effect
HCV inhibitor: blocks hepatitis C virus. Huh7.5.1 HCVcc-Cre infection, luciferase reporter, 44 h. Potency, µM (highest dose often 41.8 µM), inactives show top-dose activity change, negative = inhibition, hits mostly inhibitors. actives 3.4% (n = 340,000); further: potency means the concentration at half of the fitted maximal effect; on the % scale 0 is the no-effect control and ±100 the full control effect
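Luciferase read-out (15 sec integration) after a 15 min room-temperature substrate step quantifies HCVcc-Cre infection. Cells, 1,000 per well, had compound added 4 h post-plating, then virus at ~0.5 moi, and were cultured 44 h.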
HCMV inh: blocks human cytomegalovirus replication | activity change, negative = inhibition, % at 57.5 µM | HFF cells, HCMV-luciferase reporter, 72 h; active compounds read low | actives 4.5% (n = 410,000); in the data active means activity change below about -60%; inconclusive means no clear call, values can overlap the other calls; inactive means above about -39%; further: on the % scale 0 is the no-effect control and ±100 the full control effect
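Compounds were evaluated in HFFs infected with an HCMV luciferase reporter virus (MOI 1 PFU/cell). Luciferase in lysates collected 72 h post infection served as the replication measure.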
* hit, by the source's call; ! = a repeat was not active. Unless noted, the call rests on the fitted dose curve; in most records, active means well fitted inhibition curve with a large enough effect; inconclusive means small, poorly fitted or top-dose-only effect, or another doubt; inactive means no such curve, though single readings can be large or run the other way.

Results for O=C(CN1C(=O)NC2(CCOc3ccccc32)C1=O)c1ccc(F)c(F)c1 (centres undefined) ?
Pf growth 48h: inconclusive; Pf growth 96h: -19%; HCV inhibitor: -2%; HCMV inh: 9

How did CCN1/C(=C/c2ccc3ccccc3[n+]2CC)C=Cc2ccccc21 do in these assays?
Shiga inhibitor: -12; Pf growth 96h: inconclusive; Cycloheximide cs: -6; HCV inhibitor: 4.5µM*; HCMV inh: -104*

How did COc1cc(CNC(C)C)ccc1OCC(=O)Nc1cccc2ccccc12 do in these assays?
Pf growth 48h: 0%; Shiga inhibitor: -11; Pf growth 96h: inconclusive; Cycloheximide cs: -3; HCV inhibitor: inconclusive; HCMV inh: -6

Results for CCN(CC)CCNC(=O)C1CCN(S(=O)(=O)c2c(C)noc2/C=C/c2ccccc2F)CC1 ?
Pf growth 48h: inconclusive; Shiga inhibitor: -6; Pf growth 96h: inconclusive; Cycloheximide cs: -2; HCV inhibitor: 5.6µM*; HCMV inh: -78*!

What do the screens show for `CCc1ccc(-c2nn(CC(=O)NC3CCCC3)c3c2cnc2ccc(F)cc23)cc1`?
HCMV inh: 59

How did COc1ccc(NC(=O)N2CCCCCC2)cc1OC do in these assays?
Pf growth 48h: 9%; Shiga inhibitor: -8; Pf growth 96h: inconclusive; Cycloheximide cs: 9; HCV inhibitor: 8%; HCMV inh: inconclusive

How did CC(=O)Nc1nc2c(s1)CCc1ccccc1-2 do in these assays?
Pf growth 48h: 67%; Shiga inhibitor: 47; Pf growth 96h: 62%; Cycloheximide cs: 17; HCV inhibitor: inconclusive; HCMV inh: 0

How did Cc1ccc(C(=O)c2cc3c(cc2[N+](=O)[O-])OCCO3)cc1 do in these assays?
Pf growth 48h: -17%; Shiga inhibitor: 35; Pf growth 96h: 145%; Cycloheximide cs: 16*; HCV inhibitor: 3%; HCMV inh: -9

Results for O=C1NC(=S)N(c2ccc(F)cc2)C(=O)/C1=C/c1ccccc1O ?
Shiga inhibitor: 37; Pf growth 96h: 35%; Cycloheximide cs: 12*; HCV inhibitor: 14%; HCMV inh: 14

Results for Cc1cc(O)c(C)c(O)c1/C=N/NC(=O)c1cccnc1 ?
Pf growth 48h: inconclusive; Shiga inhibitor: -4; Pf growth 96h: 7%; Cycloheximide cs: 1; HCV inhibitor: 13µM*; HCMV inh: -97*

How did O=C(O)Cn1c(CCS(=O)(=O)c2ccc(Br)cc2)nc2ccccc21 do in these assays?
Pf growth 48h: -15%; Shiga inhibitor: -21; Pf growth 96h: inconclusive; Cycloheximide cs: -2; HCV inhibitor: 21%; HCMV inh: -13

Results for Cc1nn(-c2ccccc2)c(C)c1/C=N/NC(=O)CSc1nnc(SCc2ccc(Cl)cc2)s1 ?
Pf growth 48h: -19%; Shiga inhibitor: 26; Pf growth 96h: inconclusive; Cycloheximide cs: 41*; HCV inhibitor: 14µM*; HCMV inh: 36

How did CC(C)N(Cc1nccn1C)C(=O)c1cc(COc2ccc(F)cc2Cl)on1 do in these assays?
Pf growth 48h: inconclusive; Shiga inhibitor: 19; Pf growth 96h: -27%; Cycloheximide cs: 1; HCV inhibitor: -54%; HCMV inh: -97*

How did Cc1ccccc1SCC(=O)Nc1cc(C(F)(F)F)ccc1N1CCOCC1 do in these assays?
Pf growth 48h: 2.1µM*; Pf growth 96h: 4.7µM*; HCV inhibitor: inconclusive

How did COc1cc2c(cc1OC)C(COc1ccc(F)cc1)N(C(=O)c1ccc(S(=O)(=O)N3CCCC3)cc1)CC2 (centres undefined) do in these assays?
HCMV inh: 13

Compound activity deposited in PubChem by National Center for Advancing Translational Sciences (NCATS).
